697 NFkB inh = inhibitors of the PMA/ionomycin-induced NF-kB reporter in 697 B cells. 697 B-cell NF-kB luciferase reporter, 16 h. inhibition, % at 4 µM. 0.33% of 330,000 active; in the data active = inhibition above about 35%
Gli-Sufu block = antagonists of Gli-Sufu signaling; Sufu-KO-LIGHT fibroblasts, Gli luciferase reporter luminescence; inhibition, % at 5 µM; 0.74% of 340,000 active; AID 588413;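 active = inhibition above about 55%, limit read from the data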;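 note: 0% = DMSO-treated cells and 100% = wells with medium but no cells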
Mdm2-MdmX inh = inhibitors of human Mdm2/MdmX interaction; O15151+Q00987; SaOS-2 split-luciferase Mdm2/MdmX complementation, luminescence; inhibition, % at 8 µM; AID 485346; 3% of 330,000 active;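 active = inhibition of at least 50% at 8 µM in the primary screen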
Target sequence (O15151 whole entry, looked up): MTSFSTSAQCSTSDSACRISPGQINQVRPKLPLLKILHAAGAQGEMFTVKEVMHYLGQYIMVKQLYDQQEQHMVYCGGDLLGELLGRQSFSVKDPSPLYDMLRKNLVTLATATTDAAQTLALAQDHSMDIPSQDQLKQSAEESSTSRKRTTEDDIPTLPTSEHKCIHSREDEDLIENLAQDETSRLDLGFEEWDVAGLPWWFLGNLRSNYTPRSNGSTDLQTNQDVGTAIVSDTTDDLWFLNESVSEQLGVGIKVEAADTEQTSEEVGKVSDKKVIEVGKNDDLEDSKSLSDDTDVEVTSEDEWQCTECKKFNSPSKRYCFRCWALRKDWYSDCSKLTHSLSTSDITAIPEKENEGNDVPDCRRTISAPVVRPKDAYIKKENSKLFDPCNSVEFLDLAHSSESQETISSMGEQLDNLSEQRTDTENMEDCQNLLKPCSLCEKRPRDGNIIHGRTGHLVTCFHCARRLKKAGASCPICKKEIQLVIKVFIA
Target sequence (Q00987 whole entry, looked up): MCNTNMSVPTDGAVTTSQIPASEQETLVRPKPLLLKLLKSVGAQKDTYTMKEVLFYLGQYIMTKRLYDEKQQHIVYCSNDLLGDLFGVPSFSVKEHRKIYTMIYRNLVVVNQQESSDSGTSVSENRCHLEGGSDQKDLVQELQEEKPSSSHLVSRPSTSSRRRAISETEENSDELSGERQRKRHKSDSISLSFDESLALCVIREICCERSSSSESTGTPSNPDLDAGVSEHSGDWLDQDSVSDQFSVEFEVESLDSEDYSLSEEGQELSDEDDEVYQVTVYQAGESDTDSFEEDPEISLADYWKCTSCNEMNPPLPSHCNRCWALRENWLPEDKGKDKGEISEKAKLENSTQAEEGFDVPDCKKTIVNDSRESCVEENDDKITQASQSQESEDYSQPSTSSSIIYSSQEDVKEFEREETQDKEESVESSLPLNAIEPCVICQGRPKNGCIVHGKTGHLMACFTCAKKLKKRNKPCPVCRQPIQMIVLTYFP
Shn3 3UTR inh = inhibitors of Schnurri-3 3'UTR reporter in osteoblasts; Clone20 osteoblast Shn3 3'UTR firefly luciferase, 24 h; inhibition, % at 12.5 µM; 0.52% of 360,000 active; AID 588674;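 active = mean inhibition of at least 75% with every replicate also reaching 75%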;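 note: 0% = median of neutral control wells and 100% = pilot-screen positive control compound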
Jurkat NFkB inh = inhibitors of the PMA/ionomycin-induced NF-kB reporter in Jurkat cells. PMA/ionomycin-induced NF-kB luciferase reporter, luminescence. inhibition, % at 4 µM. 0.53% of 330,000 active. AID 435003; in the data active = inhibition above about 50%
Mdm2 MdmX conf = human Mdm2/MdmX binding inhibition, confirmed | luminescent assay | inhibition, % at 8 µM | 55% of 10,000 active | shares compounds with Mdm2-MdmX inh; in the data active = inhibition above about 40%
Full FLuc ctr = inhibits full-length luciferase, flagging false Mdm2/MdmX hits; shares compounds with Mdm2-MdmX inh; SaOS-2 full-length luciferase counterscreen, luminescence; inhibition, % at 8 µM; 77% of 6,200 active;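 active = mean inhibition at 8 µM reaching about 37%, which flags the compound as non-specific, limit read from the data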;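 note: p53-null SaOS-2 cells with luciferase driven by a doxycycline-inducible promoter; compound on cells about two nights before reading with doxycycline added after day one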
Active calls of the source: *; · = not tested or not shown; + = active, no number. Most compounds without a hit are left out; they make up all but 3.8% or so of the library.

SMILES	697 NFkB inh	Gli-Sufu block	Mdm2-MdmX inh	Shn3 3UTR inh	Jurkat NFkB inh	Mdm2 MdmX conf	others
On1onc2c3cc(-c4ccccc4)nc3ccc21	-139.6	64.8*	68.7*	70.0	-9.2	58.2*	Full FLuc ctr=64.6*
COc1ccc(C(=O)c2ccc(N3CCN(C(=O)c4ccc(F)cc4)CC3)c(F)c2)cc1Br	-24.7	-9.6	19.8	37.0	4.7	·
CCOc1ccc(CCNC(=O)COn2nnc3ccc(S(=O)(=O)N4CCOCC4)cc32)cc1OCC	-16.5	6.5	8.3	-77.9	-10.8	·
Cc1cccc(N=c2oc3cc(O)ccc3cc2C(N)=O)c1	-93.4	-27.6	50.4*	4.0	-2.3	-36.6
O=[N+]([O-])c1ccc(O)c(/C=N/Nc2ncnc3c2cnn3-c2ccccc2)c1	4.7	58.1*	90.8*	91.7*	21.0	91.2*	Full FLuc ctr=21.3
CC(C)Cn1c(N)c(C(=O)NCC2CCCO2)c2nc3ccccc3nc21 (stereo not given)	13.3	39.8	52.2*	13.8	7.4	21.4
C[C@H]1CC[C@H]2C(=O)N3[C@H](c4ccccc4Br)[C@@H](C)CC[C@H]3C(=O)N2[C@@H]1c1ccccc1Br	-1.0	·	78.8*	·	10.6	51.2*	Full FLuc ctr=68.1*
O=C(Oc1ccc(Oc2ccccc2)cc1)N1CCC(O)CC1	-30.3	5.2	-20.8	8.3	-37.3	·
COc1cccc(CN(C(=O)c2ccc([N+](=O)[O-])cc2)C2CCS(=O)(=O)C2)c1 (stereo not given)	-19.5	2.0	17.3	-2.4	4.4	·
COc1ccc(CCNC(=O)c2ccc(OCC(=O)N3CCOCC3)c(OC)c2)cc1OC	-10.4	-18.0	-2.1	0.4	-6.7	·
O=C(Nc1ccccc1N1CCCCC1)C1CCN(C(=O)c2ccc(Cl)cc2)CC1	-37.9	10.8	23.1	12.5	5.0	·
CC1(C)CC(NC(=S)NCc2ccc3c(c2)OCO3)CC(C)(C)N1	24.0	·	0.3	·	5.0	·
Cc1cc(C)cc(OC(=O)CS(=O)c2ccc(C(F)(F)F)cc2[N+](=O)[O-])c1 (stereo not given)	13.7	-13.0	50.2*	39.0	-12.9	40.3*	Full FLuc ctr=55.0*
COc1ccc(N(CC(=O)Nc2ccccc2OC)S(=O)(=O)c2ccc(NC(C)=O)cc2)cc1	-49.7	0.3	52.5*	15.3	42.8	62.7*	Full FLuc ctr=54.6*
COc1ccc(/C(N)=N/OC(=O)c2cccc([N+](=O)[O-])c2C)cc1OC	-11.2	19.6	17.3	-21.7	-34.4	·
Cc1ccc(O)c(C(=O)c2cc(C#N)c(=O)n(-c3nccs3)c2)c1	5.5	-2.6	54.5*	6.3	5.4	31.5
Cc1ccc(S(=O)(=O)N2CCN(C(=O)c3c(-c4ccccc4)noc3C)CC2)c(C)c1	1.8	7.1	21.9	1.2	11.1	·
COc1ccc(C2=Nn3c(nnc3-c3ccncc3)SC2)cc1	-9.8	-4.8	51.8*	-9.3	7.8	54.9*	Full FLuc ctr=22.4
CCn1c(=S)sc2c(=O)n(CC(=O)Nc3ccc(C(C)=O)cc3)c(C)nc21	-2.9	-5.9	15.9	5.7	-0.7	·
COc1ccc(C(O)c2nc(-c3ccccc3OC)cs2)cc1 (stereo not given)	·	·	·	-6.0	·	·
Cc1ccnc(NC(=O)c2cc3c(=O)oc4ccc(C)cc4c3s2)c1	31.1	6.3	70.3*	5.3	5.4	38.1	Full FLuc ctr=73.7*
Nc1nc(C(=O)N2CCOCC2)nn1S(=O)(=O)c1ccc(Cl)cc1	5.6	9.5	7.8	-10.1	-7.0	·
COC(=O)c1sccc1OCc1cccc(OC)c1	10.1	-0.3	16.0	4.8	-18.8	·
COc1ccc(-c2ccc3c(c2)S(=O)(=O)c2cccc(C(=O)NC[C@@H]4CCCO4)c2C3=O)cc1OC	31.2	-4.4	35.4	-6.2	3.7	·
Clc1ccc2ncc(-c3nnnn3-c3ccccc3)c(-c3ccccc3)c2c1	14.2	13.2	56.0*	12.4	8.4	39.3	Full FLuc ctr=43.1*
SMILES	697 NFkB inh	Gli-Sufu block	Mdm2-MdmX inh	Shn3 3UTR inh	Jurkat NFkB inh	Mdm2 MdmX conf	others
O=C(Nc1csc(Cc2c(Cl)cccc2Cl)n1)NN1CCOCC1	-0.9	-2.7	16.4	-0.9	4.5	·
Cc1nn(-c2ccccc2)c(Cl)c1CN(C(=O)CCl)c1cccc2ccccc12	-6.0	11.3	99.2*	49.7	0.1	99.0*	Full FLuc ctr=52.7*
COc1ccc(C[C@H]2CN3C(=NC[C@H]3Cc3ccccc3)N2CCNC(=O)c2ccc(C)c(Br)c2)cc1	-1.2	20.4	95.2*	12.7	15.3	54.6*	Full FLuc ctr=36.8*
Cc1cc(N)c2cc(NC(=O)/C=C/c3ccccc3Cl)ccc2n1	-67.3	12.9	100.4*	·	3.7	99.8*	Full FLuc ctr=51.5*
COc1ccc(-n2c(-c3ccc(Br)cc3)n[nH]c2=S)cc1	7.6	-13.7	27.3	3.2	-8.7	·
CCCn1c(=O)c(C(=O)NCc2ccccn2)c(O)c2ccccc21	4.3	-8.9	62.9*	-0.5	-18.4	33.1
O=C(Nc1ccc2nc3n(c(=O)c2c1)CCCCC3)c1cc([N+](=O)[O-])ccc1F	-83.3	15.1	98.1*	96.2*	29.5	79.3*	Full FLuc ctr=21.9
Cc1ccc(CC(=O)NC2CCSC2=O)cc1 (stereo not given)	4.2	-4.0	14.5	27.2	-15.0	·
Cc1ccc(N2CC(C(=O)Nc3nccs3)CC2=O)cc1Cl (stereo not given)	11.5	-99.8	83.7*	-7.1	14.1	69.0*	Full FLuc ctr=+
Cc1ccc2[nH]c(C(=O)NN=C3CCCCC3)c(-c3ccccc3)c2c1	16.5	-5.9	17.0	-13.3	-3.8	·
Cc1cc(C=C2C(=O)c3ccccc3C2=O)c(C)n1-c1ccc(C(=O)O)cc1	-3.6	6.8	5.3	-5.5	-1.9	·
COc1ccc(CC(=O)Nc2cc(S(=O)(=O)Nc3ccc(OC)cc3)ccc2OC)cc1	-9.9	3.2	-6.3	33.1	-13.7	·
CCCOc1ccc(/C=N/Nc2cccc([N+](=O)[O-])c2)c(O)c1	-47.1	-59.1	76.7*	-26.4	-65.4	-13.2
COc1ccc2oc(=Nc3ccccc3)c(-c3nc4ccccc4[nH]3)cc2c1	-171.8	-81.8	87.7*	-15.6	-88.2	-83.8
Cc1cc(Nc2nc3ccccc3nc2Cl)n(-c2ccccc2)n1	11.7	6.9	63.9*	1.9	-1.0	58.7*	Full FLuc ctr=40.9*
COc1ccc(S(=O)(=O)Nc2ccc(N3CCOCC3)cc2)cc1	3.3	31.5	22.5	-11.0	-7.4	·
CN(C)CC(CCCCC(CN(C)C)C(=O)c1ccccc1)C(=O)c1ccccc1 (stereo not given)	-35.4	6.0	56.0*	23.1	-39.4	43.3*	Full FLuc ctr=53.7*
O=C1CCC(C(=O)OCC(=O)c2ccccc2)N1 (stereo not given)	7.2	-5.4	8.7	23.1	5.9	·
CCCCn1nc(C(=O)NCC2COc3ccccc3O2)c2ccccc2c1=O (stereo not given)	-4.7	11.1	4.9	15.9	8.3	·
CCOC(=O)Cn1cc(/C=C/[N+](=O)[O-])c2ccccc21	-3.0	-18.2	-9.4	-21.6	-3.5	·
CCOC(=O)c1ccc(N2C(=O)c3n[nH]c(C)c3C2c2ccco2)cc1 (stereo not given)	11.2	4.5	27.7	5.5	-5.3	·

Compound activity deposited in PubChem by several laboratories.
